Activity calls are given as the source filed them.
Legend:
[1] = optical density shifts of acrAB sulA E. coli – strain DRC41, OD650, 48 h, E. coli filamentation inducer project, primary screen (AID 1152); conditions: higher = more signal, called active from +8 up or from −8 down;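 note: E. coli MC1000 strain DRC41 lacking acrAB efflux pump and sulA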
[2] = probe aLefty1 binding on compound microarray – biochemical, small-molecule microarray, 635/667 nm fluorescence, primary screen (AID 1153); conditions: higher = more signal;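 note: score merges spot fluorescence with signal-to-noise ratio from the scanned slide images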
[3] = plasmodial surface anion channel blockers, osmotic lysis – cell-based, P. falciparum Indochina, OD700, 1 h, primary screen (AID 1154); conditions: P. falciparum Indochina infected RBC osmotic lysis, higher = more signal, called active from +8 up or from −8 down
[4] = plasmodial surface anion channel blockers, osmotic lysis – cell-based, P. falciparum Indochina, OD700, 2 h, primary screen (AID 1155);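 note: lysis reports solute entry through the parasite surface anion channel PSAC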; conditions: P. falciparum Indochina infected erythrocytes, higher = more signal, called active from +8 up or from −8 down
[5] = changes in parasitized red cell lysis, either direction – P. falciparum Indochina, OD700, 3 h, PSAC antagonist project, primary screen (AID 1156); conditions: P. falciparum-infected erythrocytes, osmotic lysis, higher = more signal, called active from +8 up or from −8 down
[6] = plasmodial surface anion channel blockers, osmotic lysis – cell-based, P. falciparum Indochina, OD700, 18 h, primary screen (AID 1157); conditions: P. falciparum Indochina infected erythrocytes, osmotic lysis OD700, 18 h; higher = more signal, called active from +8 up or from −8 down
[7] = S6 kinase pathway phospho-S6 level changes – cell-based, A549, cytoblot, luminescence, serum-stimulated, primary screen (AID 1158); conditions: 5 h, higher = more signal;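 note: serum-stimulated A549 lung adenocarcinoma cells; signal is phosphorylated S6 detected by cytoblot immunostaining with HRP secondary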
[8] = target: NADPH oxidase 2 (Homo sapiens) (UniProt P04839); test: compounds shifting NOX2 Amplex Red fluorescence – cell-based, HEK293-NOX2, PMA-stimulated, NOX inhibitor project, primary screen (AID 1159); conditions: 45 min, higher = more signal, called active from +8 up or from −8 down; note: test concentration not given here
[9] = target: NADPH oxidase 4 (Homo sapiens) (UniProt Q9NPH5); test: compounds shifting NOX4 Amplex Red fluorescence – cell-based, HEK293-NOX4, tetracycline-induced, NOX inhibitor project, primary screen (AID 1160); conditions: HEK293-NOX4, Amplex Red H2O2 fluorescence, 45 min; higher = more signal, called active from +8 up or from −8 down
[10] = target: NADPH oxidase 5 (Homo sapiens) (UniProt Q96PH1); test: compounds shifting NOX5 Amplex Red fluorescence – cell-based, HEK293-NOX5, NOX inhibitor project, primary screen (AID 1161); conditions: HEK293-NOX5, ionomycin, 45 min, higher = more signal
[11] = compound effects on lung adenocarcinoma cell viability – A549, calcein-AM fluorescence, 48 h, basal, profiling panel (AID 1162); conditions: higher = more signal; note: test concentration not given here
[12] = compound effects on differentiated 3T3-L1 adipocyte viability – cell-based, 3T3-L1 adipocytes, calcein-AM fluorescence, 48 h, basal, profiling panel (AID 1163); conditions: 3T3-L1 adipocytes viability, higher = more signal; note: test concentration not given here
[13] = compound effects on hepatocellular carcinoma cell viability – HepG2, calcein-AM fluorescence, 48 h, basal, profiling panel (AID 1164); conditions: higher = more signal; note: test concentration not given here
[14] = compound effects on multiple myeloma cell viability – MM1S, calcein-AM fluorescence, 48 h, basal, profiling panel (AID 1165); conditions: higher = more signal; note: test concentration not given here
[15] = calcein-AM signal in unstimulated myeloma cells – cell-based, calcein-AM fluorescence, 48 h, PK04 Diversity Set, profiling panel (AID 1166); conditions: RPMI8226 myeloma viability, higher = more signal;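 note: cells grown under basal conditions without added stimulus; test concentration not given here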
[16] = JC-1 mitochondrial signal, unstimulated HepG2 cells – cell-based, JC-1 fluorescence, 24 h, 100 nL compound, profiling panel (AID 1167); conditions: HepG2 mitochondrial potential, higher = more signal; note: test concentration not given here
[17] = JC-1 mitochondrial signal, unstimulated adipocytes – cell-based, JC-1 fluorescence, 3T3-L1 adipocytes, 24 h, 100 nL compound, profiling panel (AID 1168); conditions: JC-1 mitochondrial fluorescence, higher = more signal, called active from +8 up or from −8 down; note: test concentration not given here
[18] = JC-1 mitochondrial signal, unstimulated myeloma cells – cell-based, JC-1 fluorescence, RPMI8226, 24 h, 100 nL compound, profiling panel (AID 1169); conditions: JC-1 mitochondrial potential fluorescence, higher = more signal; note: test concentration not given here
[19] = JC-1 mitochondrial signal, unstimulated MM1S myeloma – cell-based, JC-1 fluorescence, 24 h, 100 nL compound, profiling panel (AID 1170); conditions: MM1S mitochondrial potential, higher = more signal; note: test concentration not given here
[20] = resazurin metabolic signal in A549 cells – cell-based, resazurin fluorescence, 24 h, PK04 Diversity Set, profiling panel (AID 1171); conditions: A549 viability, higher = more signal, called active from +8 up or from −8 down; note: test concentration not given here

Chain of NADPH oxidase 4 (Homo sapiens) (Q9NPH5 whole entry, looked up): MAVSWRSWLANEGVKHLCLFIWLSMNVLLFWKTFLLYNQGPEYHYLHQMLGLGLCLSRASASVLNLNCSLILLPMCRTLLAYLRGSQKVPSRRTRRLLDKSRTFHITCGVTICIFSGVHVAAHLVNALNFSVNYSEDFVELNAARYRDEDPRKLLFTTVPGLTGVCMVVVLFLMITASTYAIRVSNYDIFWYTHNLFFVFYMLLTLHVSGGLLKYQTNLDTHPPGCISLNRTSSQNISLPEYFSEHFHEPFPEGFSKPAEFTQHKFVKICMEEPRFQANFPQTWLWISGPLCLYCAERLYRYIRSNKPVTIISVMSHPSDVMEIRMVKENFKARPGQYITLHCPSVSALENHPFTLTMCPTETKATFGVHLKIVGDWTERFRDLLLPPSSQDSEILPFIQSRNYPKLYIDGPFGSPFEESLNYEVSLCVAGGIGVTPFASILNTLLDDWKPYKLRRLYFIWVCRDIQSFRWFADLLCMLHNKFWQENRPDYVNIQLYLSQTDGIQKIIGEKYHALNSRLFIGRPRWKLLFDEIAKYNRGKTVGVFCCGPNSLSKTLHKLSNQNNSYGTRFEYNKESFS
Chain of NADPH oxidase 2 (Homo sapiens) (P04839 whole entry, looked up): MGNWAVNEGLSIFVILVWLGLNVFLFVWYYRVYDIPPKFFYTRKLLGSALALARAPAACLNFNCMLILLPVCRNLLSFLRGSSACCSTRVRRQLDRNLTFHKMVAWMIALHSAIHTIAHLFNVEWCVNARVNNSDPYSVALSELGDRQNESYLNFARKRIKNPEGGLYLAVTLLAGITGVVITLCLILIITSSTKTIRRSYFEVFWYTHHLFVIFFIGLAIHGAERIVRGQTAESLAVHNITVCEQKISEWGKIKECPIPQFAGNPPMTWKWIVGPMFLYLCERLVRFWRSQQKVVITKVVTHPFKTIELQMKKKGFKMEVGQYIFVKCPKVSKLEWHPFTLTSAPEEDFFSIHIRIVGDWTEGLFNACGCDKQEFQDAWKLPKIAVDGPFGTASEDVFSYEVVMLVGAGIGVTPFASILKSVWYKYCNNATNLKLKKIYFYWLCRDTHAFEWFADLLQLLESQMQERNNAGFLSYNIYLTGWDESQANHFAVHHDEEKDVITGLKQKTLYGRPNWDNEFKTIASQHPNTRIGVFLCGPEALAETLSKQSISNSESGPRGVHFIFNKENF
Chain of NADPH oxidase 5 (Homo sapiens) (Q96PH1 whole entry, looked up): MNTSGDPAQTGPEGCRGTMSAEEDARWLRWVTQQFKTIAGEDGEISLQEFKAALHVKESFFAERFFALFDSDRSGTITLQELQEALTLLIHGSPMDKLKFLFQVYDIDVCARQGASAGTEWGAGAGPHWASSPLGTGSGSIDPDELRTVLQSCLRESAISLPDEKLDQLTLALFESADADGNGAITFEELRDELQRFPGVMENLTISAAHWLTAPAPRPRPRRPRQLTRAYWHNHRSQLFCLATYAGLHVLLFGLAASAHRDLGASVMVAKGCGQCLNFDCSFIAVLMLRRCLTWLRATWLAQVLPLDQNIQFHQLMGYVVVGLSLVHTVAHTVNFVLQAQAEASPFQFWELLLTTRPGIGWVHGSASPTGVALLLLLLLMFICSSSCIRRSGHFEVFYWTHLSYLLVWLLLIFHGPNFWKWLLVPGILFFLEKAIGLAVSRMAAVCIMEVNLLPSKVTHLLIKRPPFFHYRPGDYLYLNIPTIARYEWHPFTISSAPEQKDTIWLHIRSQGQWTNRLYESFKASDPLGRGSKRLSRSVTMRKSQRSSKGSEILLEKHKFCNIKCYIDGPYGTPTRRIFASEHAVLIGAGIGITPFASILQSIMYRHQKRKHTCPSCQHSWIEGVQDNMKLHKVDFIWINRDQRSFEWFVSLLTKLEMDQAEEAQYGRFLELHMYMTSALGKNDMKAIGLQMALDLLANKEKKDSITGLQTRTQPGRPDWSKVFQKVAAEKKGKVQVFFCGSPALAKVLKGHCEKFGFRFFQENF

SMILES | z-score [1] | composite z-score [2] | z-score [3] | z-score [4] | z-score [5] | z-score [6] | z-score [7] | z-score [8] | z-score [9] | z-score [10] | z-score [11] | z-score [12] | z-score [13] | z-score [14] | z-score [15] | z-score [16] | z-score [17] | z-score [18] | z-score [19] | z-score [20]
COc1cc2c(cc1O)C=[N+](Cc1cc3c(cc1Br)OCO3)CC2 | -0.167 (inactive) | -0.237 | 3 (inactive) | 0.472 (inactive) | 2.26 (inactive) | 0.154 (inactive) | -0.273 | -3.59 (inactive) | -2.72 (inactive) | -3.37 | -0.103 | 0.626 | -0.958 | 0.343 | -0.109 | -0.375 | -0.935 (inactive) | 0.108 | -0.374 | -0.698 (inactive)
[N-]=[N+]=Nc1ccccc1C[C@]1(C(=O)NCC(O)CO)N=C(c2ccc(OCCCO)cc2)O[C@H]1c1ccccc1 (stereo not given in full) | -0.2 (inactive) | 0.027 | 19.9 (active) | 3.78 (inactive) | 1.64 (inactive) | 1.18 (inactive) | -0.132 | 1.34 (inactive) | 0.567 (inactive) | -1.25 | -0.432 | -0.281 | -0.259 | -1.04 | -0.984 | -0.571 | -0.332 (inactive) | -0.514 | -0.283 | 0.381 (inactive)
COC(=O)c1c(CC[C@@H](CO)NC(=O)N[C@H](Cc2ccccc2)Cn2cc(-c3ccccn3)nn2)oc(C(C)=O)c1C(=O)OC | -0.72 (inactive) | -0.194 | 27.1 (active) | 12.7 (active) | 0.729 (inactive) | 1.41 (inactive) | 0.032 | -1.52 (inactive) | 0.594 (inactive) | 1.24 | 0.372 | 0.337 | -0.362 | 0.258 | -0.406 | -0.607 | -0.821 (inactive) | -0.0316 | -0.131 | -0.533 (inactive)
Cc1ccc(C2C3C(=O)CC4C(=O)N(c5ccccc5)C(=O)C4C3CN2S(=O)(=O)c2ccc(C)cc2)cc1 (stereo not given) | -0.339 (inactive) | 0.476 | 1.7 (inactive) | 0.714 (inactive) | 1.72 (inactive) | 0.438 (inactive) | -0.69 | 1.28 (inactive) | 0.793 (inactive) | -0.9 | -0.105 | -0.172 | 0.261 | 0.948 | 0.563 | 0.371 | 0.134 (inactive) | 0.515 | -0.878 | -0.821 (inactive)

Reference: PubChem BioAssay
